About 3,300 (8.5%) of roughly 39,000 compounds were called active. Only a selection was taken, and actives are over-represented in it overall.
Tested on: HepG2
Assay: cytotoxicity call (relative viability < 0.9)
Conditions: 10 µM

Structure (SMILES)	cytotoxicity call
NCC[C@@H]1CC[C@H](NC(=O)C2CC2)[C@@H](CO)O1	inactive
C[C@@H]1CN([C@H](C)CO)C(=O)c2cc(NC(=O)NC3CCCCC3)ccc2O[C@@H]1CN(C)Cc1ccc(C(=O)Nc2ccccc2N)cc1	inactive
C[C@@H]1CN([C@H](C)CO)C(=O)c2cccc(NC(=O)c3cnccn3)c2O[C@@H]1CN(C)Cc1ccc2c(c1)OCO2	inactive
O=C(O)c1ccccc1Nc1cccc(C(F)(F)F)c1	inactive
C[C@@H]1CCCCO[C@H](CN(C)Cc2ccc(C(F)(F)F)cc2)[C@@H](C)CN([C@@H](C)CO)C(=O)c2cc(NC(=O)Nc3ccc4c(c3)OCO4)ccc2O1	active
CO[C@@H]1CN(C)C(=O)c2ccc(NC(=O)C3CCOCC3)cc2OC[C@H](C)N(Cc2cccnc2)C[C@@H]1C	inactive
CCCC(=O)Nc1ccc(OCC(O)CNC(C)C)c(C(C)=O)c1.Cl (centres undefined)	inactive
O=C(N[C@@H](c1ccc(-c2ccccc2)cc1)c1cnccn1)C1CCN(CCOc2ccc(F)cc2)CC1	active
O=c1c(O)cccc2cc(O)c(O)c(O)c12	inactive
C[C@H](CO)N1C[C@H](C)[C@H](CN(C)Cc2ccc(Cl)c(Cl)c2)OCCCC[C@H](C)Oc2ccc(NC(=O)NC3CCCCC3)cc2C1=O	active
CS(=O)(=O)NC[C@@]12COC[C@H]1CN(C(=O)c1cnccn1)C2	inactive
CCCN(C)C[C@@H]1OCCCC[C@@H](C)Oc2ccc(NS(=O)(=O)c3ccc(Cl)cc3)cc2C(=O)N([C@H](C)CO)C[C@@H]1C	inactive
O=C(C[C@@H]1CC[C@H]2[C@@H](COC[C@@H](O)CN2C(=O)Nc2ccc(Cl)c(Cl)c2)O1)NCc1ccc(Cl)c(Cl)c1	active
C[C@@H]1CCCCO[C@@H](CN(C)CC2CCCCC2)[C@H](C)CN([C@H](C)CO)C(=O)c2cc(NC(=O)C3CCCCC3)ccc2O1	inactive
C[C@H]1CN([C@@H](C)CO)S(=O)(=O)c2ccc(C#CCN(C)C)cc2O[C@H]1CN(C)C(=O)c1ccccc1F	inactive
COc1ccc(NC(=O)Nc2ccc3c(c2)C(=O)N([C@@H](C)CO)C[C@@H](C)[C@H](CN(C)Cc2ccc(C(F)(F)F)cc2)OCCCC[C@@H](C)O3)cc1	active
C[C@@H]1CN([C@H](C)CO)C(=O)c2cc(NS(=O)(=O)c3ccc(F)cc3)ccc2O[C@H]1CN(C)Cc1ccc(Cl)c(Cl)c1	inactive
C[C@@H]1CCCCO[C@H](CN(C)C(=O)Nc2ccc(C(F)(F)F)cc2)[C@@H](C)CN([C@H](C)CO)C(=O)c2cc(NS(=O)(=O)c3ccc(F)cc3)ccc2O1	inactive
C[C@@H]1CN([C@@H](C)CO)C(=O)c2cccc(NC(=O)Nc3ccc(F)cc3)c2O[C@H]1CN(C)C(=O)Nc1ccc(C(F)(F)F)cc1	inactive
O=C(O)CC[C@H]1CCC(=O)N1	inactive
C[C@@H]1CN([C@@H](C)CO)C(=O)c2cc(NC(=O)Nc3ccc(F)cc3)ccc2O[C@@H]1CN(C)Cc1ccc(C(=O)Nc2ccccc2N)cc1	inactive
C=CCC[C@@H](Cc1ccc(F)cc1)C(=O)OC[C@@H](NC(=O)[C@H](CC=C)CC(=O)N(CCO)Cc1ccccc1)c1ccccc1	inactive
C[C@@H]1CN([C@H](C)CO)C(=O)c2cccc(NC(=O)C3CC3)c2O[C@H]1CN(C)Cc1ccc2c(c1)OCO2	inactive

Structure (SMILES)	cytotoxicity call
C[C@H](CO)N1C[C@H](C)[C@@H](CN(C)Cc2ccccc2)OCCCC[C@H](C)Oc2ccc(NC(=O)Nc3ccc(F)cc3)cc2C1=O	active
CC1CCC2(C)C(C=O)=CCCC2C1(C)CC1OC(O)C(=O)C12CO2 (centres undefined)	active
C[C@@H]1CCCCO[C@@H](CN(C)S(C)(=O)=O)[C@@H](C)CN([C@@H](C)CO)C(=O)c2cc(N(C)C)ccc2O1	inactive
C[C@@H]1CN([C@@H](C)CO)C(=O)CCCn2cc(nn2)CO[C@@H]1CN(C)S(=O)(=O)c1cn(C)cn1	inactive
C[C@@H]1CN([C@H](C)CO)C(=O)c2cc(NC(=O)Nc3cccc4ccccc34)ccc2O[C@@H]1CN(C)CC1CCCCC1	active
O=C(NCCC1=CCCCC1)c1sc2ccccc2c1Cl	inactive
C[C@@H]1CN([C@@H](C)CO)C(=O)c2cc(NS(=O)(=O)c3cn(C)cn3)ccc2O[C@@H](C)CCCCO[C@@H]1CN(C)C	inactive
O=c1[nH]c(=O)c2[nH]c(=O)[nH]c2[nH]1	inactive
Cc1noc(C)c1NC(=O)Nc1ccc2c(c1)C(=O)N([C@@H](C)CO)C[C@H](C)[C@@H](CN(C)Cc1ccc(Cl)c(Cl)c1)O2	inactive
C[C@H](CO)N1C[C@H](C)[C@@H](CN(C)Cc2ccccc2)OCCCC[C@H](C)Oc2ccc(NC(=O)NC3CCCCC3)cc2C1=O	inactive
C[C@H](CO)N1C[C@H](C)[C@H](CN(C)Cc2ccc(C(F)(F)F)cc2)OCc2ccccc2-c2ccccc2C1=O	inactive
COc1cccc(-c2cn(CC[C@@H]3CC[C@H](NC(=O)CN(C)C)[C@H](CO)O3)nn2)c1	inactive
O=C1CN(N=Cc2ccc(-c3ccc([N+](=O)[O-])cc3)o2)C(=O)[N-]1.[Na+]	inactive
C[C@H](CO)N1C[C@H](C)[C@H](CN(C)C(=O)Nc2cccc3ccccc23)OCCCC[C@H](C)Oc2ccc(NS(=O)(=O)c3ccc(F)cc3)cc2C1=O	inactive
C[C@@H]1CN([C@H](C)CO)C(=O)c2cccc(NS(=O)(=O)c3ccccc3)c2O[C@H]1CN(C)S(=O)(=O)c1cccs1	inactive
C[C@@H]1CCCCO[C@@H](CN(C)Cc2ccc(C(F)(F)F)cc2)[C@@H](C)CN([C@@H](C)CO)C(=O)c2cc(NC(=O)Nc3ccccc3)ccc2O1	inactive
CN1CCN(C(=O)C[C@H]2CC[C@H]3[C@@H](COC[C@H](O)CN3C(=O)C3CCOCC3)O2)CC1	inactive
C[C@H]1CN([C@@H](C)CO)C(=O)c2cc(NC(=O)Cn3cnnn3)ccc2O[C@H]1CN(C)Cc1ccc(C(=O)O)cc1	inactive
C[C@H](CO)N1C[C@H](C)[C@H](CN(C)C(=O)NC2CCCCC2)Oc2c(NC(=O)Nc3ccc(C(F)(F)F)cc3)cccc2C1=O	active
C[C@H]1CN([C@@H](C)CO)C(=O)Cc2cc(NC(=O)CCN3CCOCC3)ccc2O[C@H]1CN(C)Cc1ccc(C(=O)Nc2ccccc2N)cc1	inactive
C[C@H](CO)N1C[C@H](C)[C@H](CN(C)Cc2ccc(C(F)(F)F)cc2)OCCCC[C@H](C)Oc2ccc(NC(=O)C3CCCCC3)cc2C1=O	inactive
COC(=O)CCCCCCC(=O)N/N=C/[C@H](O)[C@H](O)[C@@H](O)[C@H](C)O	inactive
O=C(CCCCCC(=O)N/N=C/[C@H](O)[C@H](O)[C@@H](O)[C@@H](O)CO)NO	inactive

Structure (SMILES)	cytotoxicity call
COc1ccc(S(=O)(=O)N(C)C[C@H]2Oc3ccc(NC(=O)Nc4cccc5ccccc45)cc3C(=O)N([C@H](C)CO)C[C@H]2C)cc1	inactive
Cl.N#Cc1ccc2[nH]cc(CCCCN3CCN(c4ccc5oc(C(N)=O)cc5c4)CC3)c2c1	active
CN1C(=O)c2cc(NS(C)(=O)=O)ccc2OC[C@@H]2O[C@H](CC(=O)N3CCOCC3)CC[C@@H]21	inactive
C[C@@H]1CCCCO[C@@H](CN(C)Cc2ccc(Cl)c(Cl)c2)[C@H](C)CN([C@@H](C)CO)C(=O)c2cc(NC(=O)Nc3cccc4ccccc34)ccc2O1	inactive
Cc1ccc(Nc2nc(-c3ccc(C)cc3)c(C)s2)cc1	inactive
O[C@@H](CCl)CN1CC[N+]2(CC1)CC[N+]1(CCN(C[C@@H](O)CCl)CC1)CC2	inactive
COc1ccc(C(=O)NC(CO)(CO)CO)cc1OC	inactive
COc1ccc(S(=O)(=O)Nc2ccc3c(c2)CC(=O)N([C@H](C)CO)C[C@@H](C)[C@@H](CN(C)Cc2ccc(Cl)c(Cl)c2)O3)cc1	active
C[C@@H]1CCCCO[C@@H](CN(C)C(=O)c2ccncc2)[C@H](C)CN([C@@H](C)CO)C(=O)c2cc(NS(=O)(=O)c3ccc(Cl)cc3)ccc2O1	inactive
C[C@@H]1CN([C@@H](C)CO)C(=O)c2cc(NC(=O)Nc3ccccc3)ccc2O[C@@H](C)C/C=C/CO[C@H]1CN(C)S(=O)(=O)c1ccc(F)cc1	active
C[C@H]1O[C@@H](O[C@H]2[C@@H](O)C[C@H](O[C@H]3[C@@H](O)C[C@H](O[C@H]4CC[C@@]5(C)[C@H](CC[C@@H]6[C@@H]5C[C@@H](O)[C@@]5(C)[C@@H](C7=CC(=O)OC7)CC[C@]65O)C4)O[C@@H]3C)O[C@@H]2C)C[C@H](O)[C@@H]1O	active
COc1ccccc1C(=O)Nc1ccc2c(c1)C(=O)N(C)[C@@H]1CC[C@H](CC(=O)NCCc3ccncc3)O[C@H]1CO2	inactive
Cc1ccc(S(=O)(=O)Nc2ccc3c(c2)C(=O)N([C@@H](C)CO)C[C@@H](C)[C@@H](CN(C)S(=O)(=O)c2ccc(F)cc2)O3)cc1	inactive
c1cnc2ccc3ncccc3c2c1	inactive
C[C@H](CO)N1C[C@H](C)[C@H](CN(C)C(=O)c2ccccc2)OCCCC[C@H](C)Oc2ccc(NS(=O)(=O)c3cccs3)cc2C1=O	inactive
C[C@H](CO)N1C[C@H](C)[C@H](CN(C)S(C)(=O)=O)Oc2ccc(NS(C)(=O)=O)cc2CC1=O	inactive
CO[C@@H](CN(C)S(=O)(=O)c1ccc(Cl)cc1)[C@H](C)CN([C@@H](C)CO)S(=O)(=O)c1cccc(Cl)c1	inactive
CN1CCN(C(=O)C[C@@H]2CC[C@H]3[C@@H](COC[C@H](O)CN3Cc3ccc(Oc4ccccc4)cc3)O2)CC1	inactive
C[C@@H]1CN([C@@H](C)CO)C(=O)c2cccc(NC(=O)Nc3ccccc3)c2O[C@H]1CN(C)Cc1ccc(Cl)c(Cl)c1	active
C[C@H](CO)N1C[C@H](C)[C@@H](CN(C)C(=O)c2ccccc2)OCCCC[C@H](C)Oc2ccc(NS(=O)(=O)c3cccs3)cc2C1=O	inactive
COc1ccc2c3c(n(c2c1)C)[C@@H](CO)N(Cc1cc(cc(c1)OC)OC)C[C@]13CN(C1)S(=O)(=O)c1cn(cn1)C	inactive
Cc1noc(C)c1NC(=O)N(C)C[C@@H]1Oc2ccc(NS(=O)(=O)c3ccccc3)cc2C(=O)N([C@H](C)CO)C[C@@H]1C	inactive
COc1cc2c(cc1-c1coc3c4c(ccc3c1=O)OC(C)(C)CC4)OCO2	inactive

— the antibiotic and cytotoxicity screens of Wong et al. (2023)
